Compound activity: PubChem, several laboratories
NR3A LBD binder: binders of NR3A ligand-binding domain, primary screen, biophysical, differential scanning fluorimetry, uHTS | AID 1259313, 2017 | Glutamate receptor ionotropic, NMDA 3A (GRIN3A) ligand-binding domain | 340,000 compounds, 2.5% hits | Tm shift relative to glycine control, % at 25 µM | NR3A LBD differential scanning fluorimetry, Tm shift; 0% = protein alone, 100% = glycine-bound protein;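 active means melting temperature shift of at least 10% of the positive control shift, at one fixed dose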
Mot1-301 SUMO: yeast Mot1-301 growth rescue at high temperature, primary screen, SUMOylation pathway inhibitor project, S. cerevisiae, ATP luminescence, 38.5C; S. cerevisiae Mot1-301 growth rescue; percent above DMSO median, 100 means doubled; growth rescue, % at 18.8 µM; 320,000 compounds, 1% hits; AID 2716, 2010;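 active means every valid replicate shows activation above 250% relative to neutral control wells; inactive means the rest, any valid replicate at or below 250%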
AI-2 QS mod: Vibrio harveyi AI-2 quorum sensing modulators, primary screen, JMH597 strain, luminescence/OD600 ratio | Vibrio harveyi JMH597 AI-2 luminescence/OD600 ratio, 9 h; stronger effect = lower value; strain lacks LuxN and CqsS sensors; 0 = neutral-control median | 300,000 compounds, 0.4% hits | activity change, % at 7.5 µM; in the data active means activity change below about -75%, passing the limit was not always enough;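 further: luminescence divided by OD600 gain over 9 h not by final OD600 alone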
NTR1 agonist: agonists of human NTR1, primary screen, imaging, U2OS cells, beta-arrestin-GFP, high content; activation, % at 20 µM; NTR1-U2OS beta-arrestin-GFP spot imaging, agonist mode; Neurotensin receptor type 1 (Homo sapiens), P30989; 330,000 compounds, 0.17% hits;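 active means activation at or above 40% of the spot to cytoplasm intensity ratio, with at least 20 cells analyzed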
Target sequence (P30989 whole entry, looked up): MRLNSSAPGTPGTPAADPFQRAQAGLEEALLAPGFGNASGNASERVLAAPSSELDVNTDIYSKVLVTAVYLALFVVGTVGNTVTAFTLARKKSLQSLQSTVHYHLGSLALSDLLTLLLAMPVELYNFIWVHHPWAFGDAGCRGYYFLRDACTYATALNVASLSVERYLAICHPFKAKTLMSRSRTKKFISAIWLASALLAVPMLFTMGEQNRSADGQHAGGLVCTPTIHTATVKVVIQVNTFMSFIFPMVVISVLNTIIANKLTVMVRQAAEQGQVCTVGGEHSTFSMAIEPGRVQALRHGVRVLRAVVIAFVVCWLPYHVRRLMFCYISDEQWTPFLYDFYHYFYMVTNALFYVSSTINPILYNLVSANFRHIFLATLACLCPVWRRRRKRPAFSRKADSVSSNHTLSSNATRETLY
Cardio protect: cardioprotection against H2O2-induced cell death, primary screen, uHTS, H9c2 cells, ATPLite luminescence; H9c2 cardiomyocytes, H2O2 injury protection, 2 h; protection from H2O2 cell death, % at 20 µM; 360,000 compounds, 0.63% hits; AID 588492, 2011;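 active means compounds giving at least 50% protection of heart cells from peroxide-induced death in the single-dose screen, raw or plate-pattern-corrected value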
AHR activator: AHR activators, primary screen, cell-based, luminescence, luciferase reporter, human | Aryl hydrocarbon receptor (Homo sapiens), P35869 | AHR-responsive luciferase reporter cells | activation, % at 5 µM | 320,000 compounds, 2.5% hits | AID 2796, 2010; in the data active means activation above about 47%
Numbers stand for hits; n = inactive; x = no result given; ! = a repeat was not active. This is a sample that favours compounds with a hit; in the whole collection about 6.2% have one here.

SMILES | NR3A LBD binder | Mot1-301 SUMO | AI-2 QS mod | NTR1 agonist | Cardio protect | AHR activator
Cc1ccc(C)c(NC(=O)c2cc(-c3ccccc3O)n[nH]2)c1 | n | n | n | n | n | x
COc1ccc(C(=O)Nc2ccc(Cl)c(S(=O)(=O)Nc3ccccc3OC)c2)cc1 | n | n | n | n | n | n
CC[C@@H]1C/C=C\Cc2ccccc2[C@H](C(=O)C[C@H](O)CC(C)=O)OC1=O | n | n | x | n | n | n
O=C(OCc1cn([C@H]2C[C@H](c3ccc(Cl)cc3)N(CC3CCCCC3)C[C@@H]2O)nn1)c1ccccc1 | x | x | x | x | n | x
COc1ccccc1OCCNC(=O)CCC(=O)N1CCOCC1 | n | x | x | n | n | x
COc1cc(NC(=S)NCCc2c[nH]c3ccccc23)c(OC)cc1Cl | 36.0 | n | n | n | n | n
COc1cc(/C=N\NC(=O)c2ccc(-c3ccccc3)cc2)cc(OC)c1OC(C)=O | n | n | n | n | n | x
Cc1cc(NS(=O)(=O)c2ccc(NC(=S)NC(=O)c3ccc(F)cc3)cc2)no1 | 14 | n | n | n | n | n
Cc1ccc(N2CC(=O)N(NC(=O)Nc3ccc(Cl)c(Cl)c3)CC2=O)cc1 | 13 | n | n | n | n | n
CSc1nncn1/N=C/c1ccc2c(c1)OCO2 | n | n | n | n | n | 50.9
CCCCCC1CCC(C(=O)NCCN2CCOCC2)CC1 (centres undefined) | n | n | n | n | n | n
Oc1ccccc1-c1nnc(-c2ccc(C(F)(F)F)cc2)o1 | n | n | n | n | n | 52.0
COc1cccc2[nH]c3c(N4CCN(Cc5ccc6c(c5)OCO6)CC4)ncnc3c12 | x | n | n | n | x | 73
COc1cccc(CC(=O)Nc2ccc3c(c2)CCC3)c1 | n | n | n | n | n | n
COc1ccc(C(=O)N/N=C/C(=O)c2ccccc2)cc1 | n | x | n | n | n | x
O=C(CS(=O)(=O)c1c[nH]c2ccccc12)Nc1ccc(F)cc1 | 13 | n | n | n | n | n
C[C@H]1O[C@@H](n2cc(F)c(=O)[nH]c2=O)[C@H](O)[C@@H]1O | n | n | -83 | n | n | n
CCOC(=O)Cc1n[nH]c(=O)c2ccccc12 | n | n | n | n | 69 | n
CNc1cncc(-c2ccc(F)cc2F)n1 | x | x | x | x | n | x
Cc1cc(NC(=O)c2cc3ccccc3o2)ccc1NC(=O)c1ccccc1 | 16.2 | n | n | n | n | n
COC(=O)c1cc2nc(-c3ccccc3)cc(C)n2n1 | n | n | n | n | n | n
Cc1cc(Cl)ccc1OCCCC(=O)OCC(=O)Nc1cccc(S(N)(=O)=O)c1 | 10 | n | x | n | n | n
O=c1c(O)c(-c2ccccc2)oc2cc(O)ccc12 | x | x | x | x | 79 | x
COc1ccc2[nH]cc(CCNC(=O)Nc3ccccc3)c2c1 | n | n | n | n | n | n
CCOC(=O)C1(C)CCCN1C(=O)c1csnn1 (centres undefined) | x | x | x | x | n | x
SMILES | NR3A LBD binder | Mot1-301 SUMO | AI-2 QS mod | NTR1 agonist | Cardio protect | AHR activator
C/C(=N\NC(=O)c1ccccc1O)c1ccc(NC(=O)c2ccccc2)cc1 | 11 | n | n | n | n | x
CC(=O)Nc1cccc(NS(=O)(=O)c2ccc3c(c2)CCC(=O)N3)c1 | x | x | x | x | n | x
CCn1nc(C(=O)NNC(=O)c2cc(Cl)ccc2OC)c2ccccc2c1=O | n | n | x | n | 66 | n
O=C(NCCCN1CCN(c2ccccc2F)CC1)Nc1ccc(F)cc1 | n | n | n | n | n | n
COc1cc(NC(=O)c2ccc(C)c([N+](=O)[O-])c2)ccc1NC(=O)c1ccco1 | x | x | n | n | x | n
Cc1ccc(C(C)C)c(OCc2ccc(C(=O)N/N=C/c3ccc(O)c(O)c3)cc2)c1 | 33.6 | n | n | n | 97.4 | n
Oc1cccc(/C=N/N(Cc2ccccc2)c2ccccc2)c1 | 16 | n | x | n | n | n
O=C(OCc1cn([C@@H]2C[C@H](c3ccc(Cl)cc3)N(C(=O)C3CCCCC3)C[C@H]2O)nn1)c1ccccc1 | x | x | x | x | n | x
COc1ccc(NC(=O)CSc2n[nH]c(C)c2[N+](=O)[O-])cc1 | n | n | n | n | n | n
